Screens (PubChem BioAssay)
This is a sample that favours compounds with a hit; in the whole collection about 7.5% have one here.
Luc counter: blocks Kinase-Glo luciferase, a counter-screen artifact; Q27757; Kinase-Glo luciferase, ATP luminescence, 8 min; Potency, µM (titrated, usually from 38.3 µM), inactives show at the highest dose activity change, negative = inhibition, most hits filed as inhibitors; 0.28% of 200,000 active; AID 1379; also: % is scaled to controls: 0 for no effect and ±100 for the full control effect; nearly all actives have a fitted effect of over 60% in size
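Kinase-Glo luciferase light output from ATP and luciferin was measured with 10 uM ATP, within the enzyme's linear range. Buffer: 50 mM imidazole pH 7.2, 50 mM KCl, 7 mM MgCl2, 0.01% Tween 20, 0.05% BSA; luminescence read after 8 min at ambient temperature.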
SMN2 splice enh: SMN2 splice variant enhancement; HEK293 SMN2-luciferase splicing reporter, luminescence, 30-36 h; Potency, µM (top dose mostly 46.1 µM), without a hit: top-dose activity change, positive = activation, actives largely listed as activators; 2.8% of 210,000 active; also: % of control where 0% means no effect; nearly all actives have a fitted effect of over 55% in size
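HEK293 cells carry an SMN2 […]–luciferase reporter in which exon 7 inclusion puts luciferase in frame. Cells were plated 10-12 h before compound addition, then incubated 30-36 h at 37C. ONE-Glo luminescence was read; sodium butyrate at 4.5 mM final served as control.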
ELG1 genotoxic: induces genotoxicity in HEK293T cells with luciferase-tagged ELG1; HEK293T ELG1-luciferase reporter, luminescence, 16 h; 1.3% of 330,000 active; Potency, µM (highest dose often 46 µM), for inactives: at the highest dose activity change, positive = activation, most hits filed as activators; also: % of control where 0% means no effect; nearly all actives have a fitted effect of over 60% in size
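Cells (2,000/well) expressing the ELG1-luciferase fusion are dosed by pin tool and kept 16 hr at 37 °C, 5% CO2. Signal comes from ONE-Glo luciferase reagent after 30 min at room temperature.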
FLuc modulator: counter-screen for miR-21 project: firefly luciferase inhibitors or activators | Potency, µM (highest dose often 57.5 µM), for the others: at the highest dose activity change, negative = inhibition, hits mostly inhibitors | 6.9% of 360,000 active | P08659 | purified FLuc, Km substrates, luminescence inhibition;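 also: plate controls were vehicle for no effect and reference inhibitor for full effect; nearly all actives have a fitted effect of over 55% in size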
Target sequence (P08659 whole entry, looked up): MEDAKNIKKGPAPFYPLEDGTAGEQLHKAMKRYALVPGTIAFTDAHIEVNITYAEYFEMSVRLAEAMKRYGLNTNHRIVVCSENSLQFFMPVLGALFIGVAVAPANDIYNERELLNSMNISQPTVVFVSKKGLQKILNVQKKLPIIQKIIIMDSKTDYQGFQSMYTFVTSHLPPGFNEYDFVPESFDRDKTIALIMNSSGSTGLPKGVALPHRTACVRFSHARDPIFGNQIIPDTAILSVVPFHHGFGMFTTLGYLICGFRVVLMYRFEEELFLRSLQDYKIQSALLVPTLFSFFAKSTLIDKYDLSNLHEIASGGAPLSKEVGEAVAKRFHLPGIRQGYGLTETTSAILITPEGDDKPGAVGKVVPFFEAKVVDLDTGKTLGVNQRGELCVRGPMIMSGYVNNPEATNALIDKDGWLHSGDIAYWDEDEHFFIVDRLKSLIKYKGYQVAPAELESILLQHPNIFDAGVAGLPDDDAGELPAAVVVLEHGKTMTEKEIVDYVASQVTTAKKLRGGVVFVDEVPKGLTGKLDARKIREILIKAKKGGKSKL
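Biochemical qHTS of compounds, final roughly 60 µM downward over six points, against 10 nM purified firefly luciferase using Km concentrations of substrates (10 uM D-luciferin, 10 uM ATP) in Tris acetate pH 7.5 buffer; luminescence output.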
NPC1 promoter act: NPC1 promoter activation; 2.4% of 320,000 active; Potency, µM (series often up to 9.22 µM), for inactives: top-dose activation, hits mostly activators; Huh7 NPC1 promoter luciferase reporter, 24 h; also: % of control where 0% means no effect; nearly all actives have a fitted effect of over 60% in size
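NPC1 promoter–luciferase Huh7 cells; 24 h compound; luminescence.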
Rab9 prom act: Rab9 promoter activation | 2.8% of 320,000 active | Potency, µM (doses to about 9.22 µM), without a hit: at the highest dose activation, negative = inhibition, hits mostly activators | Huh7 Rab9 promoter-luciferase reporter, luminescence, 24 h | AID 485297; also: % of control where 0% means no effect; nearly all actives have a fitted effect of over 60% in size
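Cell-based reporter: Huh7 stable for Rab9 promoter-driven luciferase, plated in reduced-serum medium with 10% FBS at 1500 cells/well, compound-treated 24 h at 37 °C, luminescence read after 10 min reagent.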
* hit, by the source's call; ? = inconclusive; . = no result shown; ! = not confirmed by another sample; [ ] = another dose, or the depositor's remark. Calls follow the shape of the dose curve; as a rule, active = well fitted curve in the direction sought with a large enough effect; inconclusive = small, poorly fitted or top-dose-only effect, or another doubt; inactive = no such curve, though single readings can be large; an effect the other way counts as inactive or inconclusive. Potency is read from the fitted curve at half-maximal effect.

SMILES | Luc counter | SMN2 splice enh | ELG1 genotoxic | FLuc modulator | NPC1 promoter act | Rab9 prom act
CC1CCN(c2nn3c(=O)c(C(=O)NCCc4ccc(Cl)cc4)cnc3s2)CC1 | . | . | . | 1% | . | .
Cc1nc2cc(-c3ccc(Cl)cc3)nn2c(C)c1CCC(=O)NC(C)c1ccc2c(c1)OCCO2 (stereo not drawn) | 0% | -73% | -9% | 15µM* | 5% | -3%
O=C(NC1CCCCC1)N1CCc2ccccc21 | -5% | 13µM* | 15µM* | 19µM* | ? | ?
COC(=O)c1sccc1NC(=O)/C=C\c1ccc(Cl)cc1Cl | ? | 28% | 8% | ? | ? | 4µM*
Cc1ccccc1OCCSc1nc(C)c(Cc2ccccc2)c(=O)[nH]1 | . | -6% | . | -7% | . | .
CCCCC(=O)Nc1ccc2c(c1)nc(CCNC(=O)c1ccco1)n2C | . | . | 11% | -12% | 4% | 19%
CCn1c(SCC(=O)Nc2cc(C)ccc2F)nnc1-c1ccccc1O | . | -21% | . | 5% | . | .
C/C=C/c1ccc(OCC(=O)OCc2csc(Nc3ccc(C)cc3)n2)c(OC)c1 | 6% | 11µM* | 13% | 12µM* | ? | ?
Cc1ccc(C2CN=NC23CCc2ccccc2C3=O)cc1 (stereo not drawn) | 0% | -1% | ? | 12µM* | 8% | 1%
O=C(Nc1ccc(N2CCN(C(=O)c3ccccc3)CC2)cc1)c1ccc(Br)o1 | 0% | -14% | -25% | 1% | 8% | 0%
O=C(NCCCN=C1NS(=O)(=O)c2ccccc21)c1ccc(Cl)cc1 | . | . | -1% | 3% | 0% | -3%
O=C(O)CSc1c2c(nc3cc(C(=O)Nc4ccc(F)c(Cl)c4)ccc13)CCC2 | . | 2% | . | ? | . | .
COc1ccccc1CNC(=O)CCn1c(=O)c2ccccc2n(CC(=O)Nc2ccc(C)cc2C)c1=O | . | -4% | . | 0% | . | .
O=C(NC1CCCCC1)c1ccc(CSc2nc3cccnc3n2Cc2ccccc2F)cc1 | . | . | . | -16% | . | .
Cc1cc(C(=O)CN2CCC(C)CC2)c(C)n1-c1ccccc1F | 1% | ? | ? | 1.9µM* | -8% | -8%
CCOc1ccc(NS(=O)(=O)c2ccc3[nH]cc(C(=O)NCCOC)c(=O)c3c2)cc1 | 4% | 13µM*! | ? | 11µM*! | 2.5µM* | 2µM*
COc1cccc2oc(-c3ccc(O)cc3)cc(=O)c12 | -19% | . | . | . | . | .
O=C(Nc1ccccc1)c1cccc(N2CCCC2=O)c1 | -4% | ? | 10µM* | ? | ? | ?
O=C(/C=C/Nc1cccc([N+](=O)[O-])c1)c1cccs1 | -11% | 16µM* | ? | 1.7µM* | 21% | 3.2µM*
Cc1cc(NC(=O)NC(=O)c2ccccc2)no1 | . | . | 15µM* | ? | 4µM* | 2.5µM*
Cc1ccc(NC(=S)Nc2cc(C)on2)cc1 | . | . | ? | 27µM* | 1.4µM* | 2.8µM*
COc1ccccc1N1CCN(c2cc(C)nc3c(-c4ccc(Cl)cc4)c(C)nn23)CC1 | . | . | . | 3% | . | .
COc1cc(C=C(c2nc3ccccc3s2)c2nc3ccccc3s2)cc(OC)c1O | 2% | -16% | -2% | 15µM* | 2% | -4%
Cc1nc(N/N=C\c2ccc3c(c2)OCO3)sc1C | . | . | ? | 1.9µM* | 1.6µM* | 0.32µM*
O=C(Cn1c2ncccc2c(=O)n1-c1ccccc1)Nc1cccc(C(F)(F)F)c1 | . | . | . | -5% | . | .
SMILES | Luc counter | SMN2 splice enh | ELG1 genotoxic | FLuc modulator | NPC1 promoter act | Rab9 prom act
O=C1N/C(=N\N=C\c2cccnc2)SC1Cc1ccc(SC(F)F)cc1 (stereo not drawn) | -2% | -66% | 15% | 11µM* | -10% | -12%
CCOC(=O)c1c(C)oc2c1c(C(c1cccnc1)N1CCN(C)CC1)c(O)c1ccccc12 (stereo not drawn) | 5% | . | ? | -3%[2.3 µM] | 0% | 9%
CC(=O)Oc1ccc(/C=C2/CCc3ccccc3C2=O)cc1 | . | . | ? | 0.6µM* | -4% | 15%
Cc1ccc(C(=O)N2CCCN(c3nc4cc5c(cc4cc3C#N)OCO5)CC2)cc1 | . | . | -3% | -13% | 0% | 7%
Cc1cc2ccccc2n1CCNC(=O)C1CCCCC1 | 3% | -56% | 23µM* | 0% | -2% | 2%
Cc1ccc(OCCn2nc3ccccc3n2)c(C)c1 | 2% | 3% | 18µM* | ? | 12% | 18%
Cc1c(C(=O)Nc2nccs2)oc2ccc(F)cc12 | . | . | 14% | ? | 3.5µM* | 1.6µM*
CC1(C)CC(=O)c2c(O)cc(OCc3ccc(Br)cc3)cc2O1 | 16% | ? | 2.6µM* | 3µM* | 2.5µM* | 2.8µM*
COc1ccc(C(C(=O)NCc2ccccc2)N(C(=O)Cn2nnc3ccccc32)c2cccc(OC)c2)cc1 (stereo not drawn) | . | -2% | . | 1% | . | .
Cc1ccc(C2c3c(oc4ccccc4c3=O)C(=O)N2c2ccc(C)cn2)cc1 (stereo not drawn) | . | 2% | . | -9% | . | .
O=C(/C=C/c1ccc([N+](=O)[O-])cc1)Nc1cccc(C(=O)Nc2ccccc2C(=O)O)c1 | . | . | -9% | 5.4µM* | -3% | -6%
CCC(C)(C)C1CCc2c(sc(NC(=O)c3ccccc3C(=O)O)c2C#N)C1 (stereo not drawn) | . | . | -7% | 11µM* | -3% | 1%
CCc1ccc(NC(=O)c2cc3c(COC(C)=O)cnc(C)c3oc2=O)cc1 | . | . | . | -2% | . | .
CCOC(=O)c1ccc2nc(NC(=O)c3cccs3)sc2c1 | -25% | 4µM* | ? | 1.2µM* | 0.71µM* | 0.5µM*
CSC1=NSC2=NC(=O)/C(=C\c3coc4ccccc4c3=O)C(=N)N12 | 0% | 0% | -1% | -18% | -5% | 2%
Cn1c(=O)n(C)c2cc(CNCc3ccccc3Cl)ccc21 | . | . | . | -3% | . | .
Cc1ccc(C(=O)Nc2ccccc2C(=O)NC(C(=O)O)C(C)C)cc1 (stereo not drawn) | 0% | 13µM* | ? | 11µM* | ? | ?
COc1ccc(C(=O)Nc2cc(C(=O)NCCc3ccccc3)ccc2Cl)cc1 | -5% | 10µM* | 16% | ? | 10% | 26%
CCN(/C=N/c1sc2c(c1C#N)CCCCC2)CC | -3% | 11µM* | ? | 4.8µM* | 2.5µM* | 3.2µM*
COc1cccc(-c2nnc(-c3ccccc3NC(=O)c3cccc(C(F)(F)F)c3)o2)c1 | . | 5% | . | -10% | . | .
CC1CCc2nc(NC(=O)C3CCCO3)sc2C1 (stereo not drawn) | -2% | 2µM* | 1.2µM* | 2.1µM* | 0.5µM* | 0.5µM*
Cc1ccsc1/C=C/c1ccc2cccc(O)c2n1 | -22% | ? | 9.2µM* | 2.7µM* | ? | 3.5µM*
COc1ccc(NC(=S)c2ccc(N(C)C)cc2)cc1 | 0% | 11µM* | ? | 2.1µM* | 4µM* | 1.3µM*
CC1C(=O)NN=C1C(=O)N/N=C\c1ccc(O)cc1O (stereo not drawn) | -25% | -3% | -6% | 17µM* | -3% | -4%
